Shown are actives, neighbours in structure and some others; about 6.6% of the full set was active somewhere.
BoNT F protease: BoNT F light chain protease inhibition | Multiplex microsphere protease cleavage assay, flow cytometry | inhibition, % at 10 µM | hit rate 0.22% among 360,000; in the data active = inhibition above about 35%, passing the limit was not always enough; inconclusive = no clear call, values can overlap the other calls; also: plate controls were buffer without enzyme for full effect and enzyme alone for no effect
GDH-TPI counter-1: inhibits GDH-TPI coupling enzymes, artifact for Mtb FBA screen | AID 588335 | hit rate 1.2% among 360,000 | inhibition, % at 4.8 µM | GDH-TPI coupled enzyme counterscreen, NADH absorbance; in the data active = inhibition above about 30%;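 also: 0% = DMSO wells and 100% = wells lacking the enzyme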
Bead autofluor: flagged as autofluorescent in microsphere protease counterscreen; compound autofluorescence counterscreen, microsphere flow cytometry; hits give high values; fluorescence intensity (test concentration not listed); hit rate 3.1% among 360,000; AID 624483; in the data active = fluorescence intensity above about 16000; inconclusive = no clear call, values can overlap the other calls
BoNT A protease: BoNT A light chain protease inhibition; multiplex microsphere protease substrate cleavage, flow cytometry; inhibition, % at 10 µM; hit rate 0.17% among 360,000; AID 588499; also: plate controls were buffer without enzyme for full effect and enzyme alone for no effect
Mtb FBA inh: inhibitors of M. tuberculosis fructose-bisphosphate aldolase; P9WQA3; purified M. tuberculosis FBA, fluorescence read-out; inhibition, % at 1 µM; hit rate 2.3% among 360,000; AID 588726; in the data active = inhibition above about 27%;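 also: 0% = vehicle and 100% = reference inhibitor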
Target sequence (P9WQA3 whole entry, looked up): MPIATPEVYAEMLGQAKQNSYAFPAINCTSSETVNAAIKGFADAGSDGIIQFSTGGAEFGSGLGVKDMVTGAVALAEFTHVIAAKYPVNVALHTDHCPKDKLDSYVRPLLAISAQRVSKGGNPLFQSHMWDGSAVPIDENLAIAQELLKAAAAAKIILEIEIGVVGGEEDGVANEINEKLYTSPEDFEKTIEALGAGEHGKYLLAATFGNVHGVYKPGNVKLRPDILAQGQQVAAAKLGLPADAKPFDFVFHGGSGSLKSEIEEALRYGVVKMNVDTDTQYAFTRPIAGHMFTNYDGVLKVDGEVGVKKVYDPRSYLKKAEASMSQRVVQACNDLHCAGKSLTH
Anthrax LF inh2: inhibitors of Bacillus anthracis lethal factor protease; P15917; multiplex microsphere protease cleavage assay, LF; inhibition, % at 10 µM; hit rate 0.12% among 360,000; also: plate controls were buffer without enzyme for full effect and enzyme alone for no effect
Mtb FBA inh conf: Mtb FBA inhibition, confirmed. shares compounds with Mtb FBA inh. AID 651616. inhibition, % at 1 µM. purified M. tuberculosis FBA, fluorescence read-out. hit rate 78% among 5,600; in the data active = inhibition above about 27%;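 also: 0% = vehicle wells and 100% = reference inhibitor wells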
GDH-TPI counter-2: GDH-TPI inhibition counter-screen for FBA inhibitors; shares compounds with Mtb FBA inh; GDH-TPI coupled enzyme counterscreen, fluorescence; inhibition, % at 1 µM; hit rate 81% among 5,600; AID 652141; in the data active = inhibition above about 10%
Numbers without * were called inactive; ? = inconclusive; . = no result shown; + = active, no number. Rule as the data show it, unless noted: active = inhibition above about 30%; inconclusive = no clear call, values can overlap the other calls; inactive = below that.

SMILES	BoNT F protease	GDH-TPI counter-1	Bead autofluor	BoNT A protease	Mtb FBA inh	Anthrax LF inh2	Mtb FBA inh conf	GDH-TPI counter-2
COc1ccc2oc(C(=O)OCC(=O)Nc3ccccc3)c(C)c2c1	-6	5	6523	-3	33*	-2	+	168*
O=S(=O)(c1ccc(F)cc1)N1CCN(c2ccccn2)CC1	-6	-4	4180	-2	5	4	.	.
O=C1c2cccc3cccc(c23)C(=O)N1CC1CCN(S(=O)(=O)c2ccccc2)CC1	-4	-5	5086	-1	54*	4	47*	29*
CCOc1ccc(OCCC(=O)N(CCOC)c2c(N)n(Cc3ccccc3)c(=O)[nH]c2=O)cc1	-7	-5	4063	-1	-2	2	.	.
CN(C)CCNC(=O)c1cc2c(s1)-c1ccc(Cl)cc1SC2	-10	6	4339	0	34*	-1	106*	90*
CCOC(=O)/C(C#N)=C/c1c(N2CCN(CC)CC2)nc2c(C)cccn2c1=O	8	10	3456	0	3	6	.	.
O=C(O)c1cccc2c1C(=O)c1ccccc1C2=O	-2	7	4106	-1	3	1	.	.
O=C(CCNC(=O)C1CCN(S(=O)(=O)c2ccc(F)cc2)CC1)NCc1ccncc1	3	-6	5553	-1	0	-3	.	.
CC(C#N)(NC(=O)COC(=O)c1ccccc1NCCO)C1CC1 (centres undefined)	-4	11	?	2	99*	?	52*	39*
COc1cc(CNC(C)C23CC4CC(CC(C4)C2)C3)ccc1OCC(=O)NC(C)(C)C (centres undefined)	-16	6	3930	-9	-1	4	.	.
COc1ccc2c(c1OC)C(=O)OC2Nc1nc(-c2cccc([N+](=O)[O-])c2)cs1 (centres undefined)	?	-5	3441	-1	-2	-7	.	.
COc1ccc(C(=O)NCCCN2CCOCC2)cc1	19	7	3851	-1	2	19	.	.
Cn1c(NC(=O)c2ccco2)c(-c2ccccc2)c(=O)c2ccccc21	-4	2	8467	0	0	-3	.	.
Cc1ccc(-c2nc3c(c(=O)[nH]c(=O)n3Cc3ccccc3)n2C)o1	3	8	6896	1	36*	-2	98*	115*
Cc1[nH]n2c(=O)c3c(nc2c1-c1cccc2ccccc12)CCC3	-2	8	8743	1	51*	-1	132*	96*
CCN1CCN(C(=O)c2cc(COc3ccc(F)c(F)c3)on2)[C@@H](C)C1=O	2	8	3857	0	-2	-2	.	.
O=C(O)C(Oc1ccc2c(c1)oc(=O)c1ccccc12)c1ccccc1 (centres undefined)	1	9	4323	0	92*	6	37*	30*
O=S1(=O)CCC(NC(=S)N2CCOCC2)C1 (centres undefined)	-10	2	3451	-1	-1	-1	.	.
O=c1[nH]c(=S)[nH]c2nc(-c3cccs3)cc(C(F)(F)F)c12	10	17	3779	0	32*	-5	94*	76*
CNC(=S)NN=C(C)CCCC(C)=NNC(=S)NC	-1	-4	3461	0	0	-1	.	.
COC(=O)[C@]1(C)N[C@H](CN(C)C(=O)c2ccccc2)[C@@H]2C(=O)N(C)C(=O)[C@@H]21	-4	6	3156	0	5	-2	.	.
O=C(Nc1ccc(NC(=S)NC(=O)C(c2ccccc2)c2ccccc2)cc1)c1ccccc1	?	19	4526	-1	-2	-8	.	.
CCN1CC2(COC(=O)c3ccccc3N)CCC(OC)C34C5CC6C(OC)CC(O)(C5C6OC)C(O)(C(OC)C23)C14 (centres undefined)	4	2	4751	0	36*	0	-3	-6
O=C(c1ccc(F)cc1)N1CCN(c2ccc(N3CCOCC3)nn2)CC1	-2	2	3489	1	21	1	.	.
COCCNC(=O)c1ccccc1NC(=O)CN(c1ccc2c(c1)OCO2)S(C)(=O)=O	2	8	15685	1	1	-3	.	.
SMILES	BoNT F protease	GDH-TPI counter-1	Bead autofluor	BoNT A protease	Mtb FBA inh	Anthrax LF inh2	Mtb FBA inh conf	GDH-TPI counter-2
CC(=O)N[C@@H](Cc1c[nH]c2ccccc12)C(=O)OCC(=O)Nc1ccc2c(c1)OCO2	-8	12	4509	0	3	-2	.	.
Cc1nc2ccc(NC(=S)N3CCN(c4ccccn4)CC3)cc2nc1C	0	12	2391	2	4	-2	.	.
CCOc1ccc2nc(NCCNC(=O)CC)c(C#N)cc2c1	-2	-2	3497	2	43*	1	105*	114*
Cc1cc(N2CCOCC2)nc2ccc(NC(=O)CCC(=O)N3CCN(c4cccc(C(F)(F)F)c4)CC3)cc12	4	11	3155	1	35*	0	54*	40*
COc1ccc(N(CC(=O)NCc2ccco2)S(=O)(=O)c2ccccc2)cc1	6	-4	4356	2	-1	7	.	.
Clc1cccc(Cl)c1/C=N/Nc1c(Cl)cncc1Cl	-13	4	4550	0	0	1	.	.
O=C1CCCC2=C1C(c1ccc(O)c(O)c1)c1c(ccc3ncccc13)N2 (centres undefined)	-2	9	4783	-1	-2	-8	.	.
CC1(C)Cc2nc(NC3CCCCC3)c(C#N)cc2CO1	-4	11	4291	0	36*	4	127*	111*
CNC(=O)Oc1ccc(-c2cn3cc(C)ccc3n2)cc1	25	13	2001	2	47*	-2	38*	34*
CCOC(=O)NN1C(=O)c2ccccc2NC1C (centres undefined)	4	0	3137	0	72*	-1	146*	116*
CCN(CC)c1ccc2cc(-c3nc4ccccc4n3C)c(=O)oc2c1	0	15	16417*	1	40*	3	7	-4
Cc1cccc(C)c1-n1nnnc1SCc1nc(N)nc(N(C)C)n1	-4	6	2959	-1	-1	-13	.	.
Cc1coc2c1c(C)cc1oc(=O)c(CC(=O)NCCCCCC(=O)O)c(C)c12	11	2	4129	-2	62*	-8	+	175*
CC(=O)c1cccc(NC(=S)Nc2cccc3ccccc23)c1	8	8	5361	2	42*	2	63*	33*
Cc1cc(=O)oc(C)c1C(=O)NCCc1ccccc1	-5	3	2400	0	2	3	.	.

Assay outcomes deposited in PubChem BioAssay by several laboratories.
